Measurements taken from PubChem BioAssay AID1159580 (chemical genetic matrix, 2015).
“And” between values parts separate entries of the source, which are not always exact repeats. Equal values may be shown once. Hit rate of the full screen: of about 5,500 compounds, about 2,000 (36%) were called active. About 18% were inconclusive and are not listed. Rule as the data show it: active = normalized growth mostly below about 0.91 (no sharp cut-off); inconclusive = no clear call, values can overlap the other calls; inactive = mostly above about 0.92. The list shows a part of the results.

Test: chemical genetic growth profiling, strain panel (AID 1159580);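 also: tested at 20 µM; growth read once vehicle control cultures reached saturation at 30 °C; 1 = growth at the plate median or of vehicle wells; lower values mean less growth of the strain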
Details: S. cerevisiae deletion strains, growth OD

Measured: normalized growth

Cc1cc(C(C)(C)C)cc(C)c1CC1=NCCN1
inactive: locus YAL013W, strain DEP1, active compounds read low 1.02 and 0.999 | locus YAL021C, strain ccr4, active compounds read low 0.987 | locus YAL026C, strain drs2, active compounds read low 0.986 | locus YAL030W, strain snc1, active compounds read low 1 | locus YAL040C, strain CLN3, active compounds read low 0.976 | locus YBL061C, strain skt5, active compounds read low 0.999 | locus YBR009C, strain hhf1, active compounds read low 0.957 | locus YBR021W, strain FUR4, active compounds read low 1.02 | locus YBR023C, strain chs3, active compounds read low 1.01 | locus YBR171W, strain sec66, active compounds read low 1.01 | locus YBR229C, strain ROT2, active compounds read low 1.01 | locus YBR231C, strain swc5, active compounds read low 1 | locus YBR279W, strain paf1, active compounds read low 0.993 | locus YCL011C, strain gbp2, active compounds read low 0.988 | locus YCL016C, strain dcc1, active compounds read low 0.99 | locus YCL029C, strain bik1, active compounds read low 1.01 | locus YCL061C, strain MRC1 (second series), active compounds read low 0.999 | locus YCL061C, strain MRC1, active compounds read low 1.02 | locus YCL069W, strain vba3, active compounds read low 1 | locus YCR088W, strain abp1, active compounds read low 0.996 | locus YDL005C, strain med2, active compounds read low 1.01 | locus YDL035C, strain GPR1, active compounds read low 1.03 | locus YDL040C, strain nat1, active compounds read low 1 | locus YDL074C, strain BRE1, active compounds read low 1.02 | locus YDL101C, strain DUN1, active compounds read low 1.01 | locus YDL134C, strain PPH21, active compounds read low 1.02 | locus YDL185W, strain tfp1, active compounds read low 1.01 | locus YDL192W, strain arf1, active compounds read low 1.01 | locus YDR001C, strain nth1, active compounds read low 1.01 | locus YDR069C, strain doa4, active compounds read low 1.02 | locus YDR101C, strain arx1, active compounds read low 1 | locus YDR137W, strain rgp1, active compounds read low 0.994 | locus YDR150W, strain NUM1, active compounds read low 1.02 | locus YDR159W, strain sac3, active compounds read low 0.941 | locus YDR162C, strain NBP2, active compounds read low 1.01 | locus YDR195W, strain ref2 1.01 | locus YDR297W, strain sur2, active compounds read low 1 | locus YDR318W, strain mcm21, active compounds read low 0.995 | locus YDR334W, strain swr1, active compounds read low 0.993 | locus YDR335W, strain msn5, active compounds read low 0.999 | locus YDR363W, strain ESC2, active compounds read low 1 | locus YDR388W, active compounds read low 1 | locus YDR392W, strain spt3, active compounds read low 0.926 | locus YDR502C, strain sam2, active compounds read low 0.998 | locus YEL003W, strain gim4, active compounds read low 1.01 | locus YEL037C, strain rad23, active compounds read low 1 | locus YEL061C, strain CIN8 (second series), active compounds read low 0.997 | locus YEL061C, strain CIN8, active compounds read low 1.02 | locus YER002W, strain NOP16, active compounds read low 1 | locus YER015W, strain faa2, active compounds read low 0.998 | locus YER016W, strain bim1, active compounds read low 0.973 | locus YER110C, active compounds read low 0.994 | locus YER111C, strain swi4, active compounds read low 1 | locus YER155C, strain BEM2 (second series), active compounds read low 1.02 | locus YER155C, strain BEM2, active compounds read low 1.01 | locus YER167W, strain BCK2, active compounds read low 1.01 | locus YFR010W, strain ubp6, active compounds read low 1.02 | locus YGL078C, strain dbp3, active compounds read low 1 | locus YGL086W, strain mad1, active compounds read low 1 | locus YGL167C, strain pmr1, active compounds read low 1 | locus YGL173C, strain kem1, active compounds read low 1.02 | locus YGL227W, strain vid30, active compounds read low 1 | locus YGL240W, strain doc1, active compounds read low 1.03 | locus YGL248W, strain PDE1, active compounds read low 1 | locus YGL253W, strain hxk2, active compounds read low 0.977 | locus YGR078C, strain PAC10, active compounds read low 1.01 | locus YGR135W, strain pre9, active compounds read low 1 | locus YGR229C, strain SMI1, active compounds read low 1.02 | locus YGR252W, strain gcn5, active compounds read low 0.951 | locus YHR013C, strain ard1, active compounds read low 0.971 | locus YHR027C, strain rpn1, active compounds read low 0.993 | locus YHR030C, strain SLT2, active compounds read low 1.02 and 1.01 | locus YHR079C, strain IRE1 (second series), active compounds read low 0.995 | locus YHR079C, strain IRE1, active compounds read low 1.01 | locus YHR094C, strain hxt1, active compounds read low 1 | locus YHR129C, strain ARP1, active compounds read low 1.01 | locus YHR142W, strain chs7, active compounds read low 1.02 | locus YHR200W, strain rpn10, active compounds read low 1 | locus YIL066C, strain RNR3, active compounds read low 1.02 | locus YIL073C, strain SPO22, active compounds read low 1.04 | locus YIL125W, strain kgd1, active compounds read low 0.997 | locus YIR030C, strain dcg1, active compounds read low 1 | locus YJL092W, strain hpr5, active compounds read low 1.02 | locus YJL095W, strain BCK1 (second series), active compounds read low 1.01 | locus YJL095W, strain BCK1, active compounds read low 1.01 and 0.982 | locus YJL115W, strain asf1, active compounds read low 0.985 | locus YJL129C, strain trk1, active compounds read low 1.02 | locus YJL134W, strain LCB3, active compounds read low 1.01 | locus YJL154C, strain vps35, active compounds read low 1.01 | locus YJL164C, strain tpk1, active compounds read low 0.98 | locus YJL166W, strain qcr8, active compounds read low 1.03 | locus YJL168C, strain set2, active compounds read low 0.998 | locus YJL187C, strain SWE1 (second series), active compounds read low 1.03 | locus YJR043C, strain POL32, active compounds read low 1 | locus YJR066W, strain TOR1, active compounds read low 0.937
